In PubChem BioAssay AID488913 (National Center for Advancing Translational Sciences (NCATS), 2010):
Results filed as inconclusive are left out. A call without a number means that no potency is given here. Active and inactive are the calls of the source. The call rests on the fitted dose curve; in most records, active means well fitted inhibition curve with a large enough effect; inconclusive means small, poorly fitted or top-dose-only effect, or effect the other way; inactive means no such curve, though single readings can be large or run the other way.

Experiment: Confirmation Concentration-Response Assay for lipid storage modulators: for probe SAR
Details: Drosophila S3 cells, BODIPY lipid droplet fluorescence, 18-24 h; series mostly up to 46.1 µM
Method in brief: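 Laser-scanning cytometry read BODIPY 493/503 lipid-droplet intensity and its ratio to CellTracker Red cell signal. Beforehand, 5,000 cells/well were exposed 18–24 h at 24 °C to test compound with oleic acid (1 µL, 400 µM). 20 µM Triacsin C defined full inhibition.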

Row | Compound | Potency
1 | CCOc1ccc(CCNC(=O)c2cc3sccc3n2CCc2ccccc2)cc1OCC | 28.1 nM (active)
2 | O=C(NC1CCCc2c1cnn2-c1ccc(F)cc1F)c1ccc2cc[nH]c2c1 (stereo unspecified) | 7710 nM (active)
3 | O=C(NC1CCCc2c1cnn2-c1cc(F)cc(F)c1)c1ccc(F)cc1Cl (stereo unspecified) | 2230 nM (active)
4 | CCOc1ccc(CCNC(=O)Cc2ccccc2)cc1OCC | inactive
5 | CC(=O)NCc1ccc(-c2csc(NC(=O)Cc3cccs3)n2)cc1 | inactive
6 | O=C(NC1CCCc2c1cnn2-c1ccc(F)cc1F)c1ccc[n+]([O-])c1 (stereo unspecified) | inactive
